Screening data: PubChem, National Center for Advancing Translational Sciences (NCATS)
Rows were chosen to be rich in hits. Some 6.6% of all compounds tested hit in one or more screens of this group.
KB-3-1 tox = kills parental KB-3-1 adenocarcinoma cells | KB-3-1 viability, CellTiter-Glo ATP luminescence, 72 h | Potency, µM (doses to about 46.1 µM), actives largely listed as cytotoxic | 1.4% of 400,000 active; also: nearly all actives have a fitted effect of over 60% in size
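Cytotoxicity measured as CellTiter-Glo luminescence after 72 h at 37 C. Compound titrations were pinned onto drug-naive KB-3-1 parental adenocarcinoma cells grown in DMEM with 10% FBS, and normalized data fitted to concentration-response curves.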
SW480 rereplic = induces DNA re-replication in SW480 colon adenocarcinoma cells. SW480 DNA re-replication, Hoechst DNA content imaging, 48 h. 1.8% of 340,000 active. Potency, µM (top dose mostly 46.1 µM), hits mostly activators; also: nearly all actives have a fitted effect of over 55% in size
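SW480 cells exposed to compounds for 48 hr at 37 C, 5% CO2, then Hoechst-stained 40 min. Nuclear DNA content imaged by fluorescence scanning (405 nm excitation, 500-530 nm emission); re-replication scored as increased high-intensity nuclei.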
MCF10A rerep = DNA re-replication induction in MCF 10a cells. MCF 10A DNA re-replication, Hoechst nuclear intensity, 48 h. Potency, µM (series often up to 46.1 µM), hits mostly activators. 2.9% of 350,000 active. AID 624296; also: nearly all actives have a fitted effect of over 50% in size
RGS4 inh = inhibitors of human regulator of G protein signaling 4 | P49798 | Transcreener GDP fluorescence polarization, RGS4-accelerated GTP hydrolysis | Potency, µM (doses to about 114 µM), actives largely listed as inhibitors | 0.039% of 390,000 active; also: nearly all actives have a fitted effect of over 75% in size
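MLSMR compounds (23 nl, pin-transferred) preincubated 10 min at room temperature with a 500nM (2x) first reagent, then RGS4 at 900nM (2x) plus Transcreener GDP mix added; fluorescence polarization (620/688 nm) read before and after 90 min at 30 °C.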
TSG101-PTAP inh = blocks PTAP/TSG101 interaction to inhibit HIV-1 budding. Fluorescence polarization, FITC-PTAP peptide / Tsg101 binding. Potency, µM (titrated, usually from 115 µM), actives largely listed as inhibitors. 340,000 tested, under 10 active; active = well fitted inhibition curve with a large enough effect in the main read-out, with a control signal flat, not every such curve was filed as active; inconclusive = small, poorly fitted or top-dose-only effect, or effect the other way, or a change in a side signal; inactive = no such curve, though single readings can be large or run the other way
Target sequence (Q99816 whole entry, looked up): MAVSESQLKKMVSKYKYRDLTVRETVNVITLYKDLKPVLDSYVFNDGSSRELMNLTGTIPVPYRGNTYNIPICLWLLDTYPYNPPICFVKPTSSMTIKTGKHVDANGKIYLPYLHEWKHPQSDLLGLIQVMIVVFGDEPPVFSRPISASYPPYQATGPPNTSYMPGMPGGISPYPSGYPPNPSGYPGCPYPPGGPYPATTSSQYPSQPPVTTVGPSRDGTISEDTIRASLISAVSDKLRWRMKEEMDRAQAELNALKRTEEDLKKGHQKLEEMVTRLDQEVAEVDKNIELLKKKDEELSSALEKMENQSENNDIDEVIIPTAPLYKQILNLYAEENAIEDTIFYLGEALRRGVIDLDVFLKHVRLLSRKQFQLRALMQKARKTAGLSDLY
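Tsg101 binding domain (10 uM final) was mixed with compound and a FITC-labeled PTAP peptide (50 nM final) in HEPES pH 7.5 buffer with NaCl, Tween 20, EDTA and TCEP; fluorescence polarization was read after 20 min at r.t.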
KB-V1 MDR tox = kills drug-selected multidrug resistant KB-V1 cells; KB-V1 MDR cells viability, CellTiter-Glo, 72 h; Potency, µM (highest dose often 46.1 µM), most hits filed as cytotoxic; 3.4% of 400,000 active; also: nearly all actives have a fitted effect of over 60% in size
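Readout: CellTiter-Glo luminescence, 10 min after addition. Cells: KB-V1 MDR subline, 72 h at 37 degrees C with compound. Analysis: corrected, normalized data fitted to concentration-effect curves.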
Numbers stand for hits; - = inactive; ? = inconclusive; . = no result given; ! = a repeat was not active; [ ] = dose if it differs, or a comment. Unless noted, calls follow the shape of the dose curve; as a rule, active = well fitted curve in the direction sought with a large enough effect; inconclusive = small, poorly fitted or top-dose-only effect, or another doubt; inactive = no such curve, though single readings can be large; an effect the other way counts as inactive or inconclusive.

SMILES	KB-3-1 tox	SW480 rereplic	MCF10A rerep	RGS4 inh	TSG101-PTAP inh	KB-V1 MDR tox
Cn1nc(-c2ccccc2F)c2cc(C(=O)N3CCN(c4ccc(F)cc4)CC3)sc21	?	.	.	-	.	-
COc1ccccc1-c1cc(C(=O)N/N=C/c2sccc2C)c2ccccc2n1	?	-	?	-	-	-
NC(=O)CSc1nc2ccc([N+](=O)[O-])cc2[nH]1	-	-	-	-	-	-
CN(C)c1ccc(/C=C/c2cc(N(C)C)nc3ccccc23)cc1	0.58µM	.	.	.	.	1.8µM
CC1(C(=O)NCc2ccccc2)Cc2c(-c3cccc(C(N)=O)c3)ccnc2O1 (stereo unspecified)	6.51µM	.	.	.	.	-
Cc1ccccc1CNC(=O)CN1C(=O)C2CCCCN2c2ccc(C(=O)N3CCCC3)cc21 (stereo unspecified)	-	.	.	-	.	-
CCOC(=O)/C=c1\s/c(=C\c2ccc(C)cc2)c(=O)n1CC(=O)NCc1ccco1	-	?	?	-	-	?
O=C(Cn1c(=O)n(Cc2ccc(F)cc2)c(=O)c2sc3ccccc3c21)NCc1ccccc1Cl	-	.	.	-	.	-
CCOc1ccc(CN2CCN(Cc3[nH]c4ccccc4c3C)CC2CCO)cc1 (stereo unspecified)	?	23µM	?	-	-	?
CNC(=S)N/N=C/c1ccco1	-	16µM	-	-[11.4 µM]	-	-
Cc1ccc(S(=O)(=O)C2CCN(c3nc(-c4cccs4)nc4ccccc34)CC2)cc1	.	.	.	-	.	.
COc1ccc(NC(=O)c2ccco2)cc1NC(=O)COc1ccccc1Cl	.	.	.	-	.	.
COc1ccc(S(=O)(=O)N(CC(=O)Nc2ccccc2C(=O)N2CCOCC2)c2ccc(F)cc2)cc1	-	-	-	-	-	16µM
CN(C)S(=O)(=O)c1cccc(NC(=O)c2cc(-c3cccs3)nn2-c2cccc(Cl)c2)c1	9.2µM	-	-	-	-	2.3µM
Cc1ccc(Cc2nc3ccccc3nc2SCC(=O)N2CCCCC2)cc1	.	.	.	-	.	.
c1ccc(Nc2c(-c3ccco3)nc3ccccn23)cc1	-	-	-	-	-	-
CCOc1cc(NC(=O)c2ccco2)c(OCC)cc1NC(=O)c1ccco1	-	-	?	-	-	-
CN1CCc2c(sc(NC(=O)c3ccco3)c2C(N)=O)C1	-	-	-	-	.	-
CC(C)(C)CC(C)(C)c1ccc(O)c(Cc2ccc(Cl)cc2Cl)c1	?	-	29.9µM!	-	-	?
Cc1sc2ccccc2[n+]1CC(=O)c1ccc(F)cc1	-	.	.	.	.	-
O=C(CCl)Nc1c(C(=O)Nc2ccc3c(c2)OCCO3)oc2ccccc12	?	?	7.31µM	-	-	?
CCn1c(SCC(=O)N/N=C/C=C/c2ccco2)nnc1-c1ccc(OC)cc1	-	-	-	-	-	-
N#Cc1c(NC(=O)CS(=O)(=O)c2ccc(Cl)cc2)sc2c1CCCCC2	-	.	.	-	.	-
Cc1c(O)ccc2c(CN3CCN(Cc4ccccc4)CC3)cc(=O)oc12	-	?	-	-	-	-
c1ccc2c(c1)oc1c(Nc3ccc(CN4CCOCC4)cc3)ncnc12	?	-	16µM	-	-	18µM
Cc1ccc(Nc2nc(NCc3ccco3)nc3nccnc23)c(C)c1	-	.	.	-	.	-
C=CCn1c(SCC(=O)NCc2ccco2)nnc1-c1ccc2ccccc2n1	-	-	-	-	-	7.3µM
O=c1cc(CCl)nc(Cc2c(Cl)cccc2Cl)[nH]1	?	?	18.4µM	-	-	?
CN1CCN(c2ccc(NC(=S)NC(=O)c3cccc4c(Cl)cccc34)cc2)CC1	-	20.6µM	?	-	-	-
CSc1ccc2nnc(-c3cccc(F)c3)n2n1	-	-	-	-	-	13µM
